Sampled rows, rich in hits. Any-hit rate of the full collection: about 4.3%.
D3 ag: qHTS of D3 Dopamine Receptor Agonist: qHTS; D(3) dopamine receptor (Homo sapiens), P35462; D3R DiscoveRx beta-arrestin cells, luminescence, 90 min; max activation, %; actives 0.58% (n = 410,000); in the data active means max activation above about 30%; further: 0% is about no effect
Target sequence (P35462 whole entry, looked up): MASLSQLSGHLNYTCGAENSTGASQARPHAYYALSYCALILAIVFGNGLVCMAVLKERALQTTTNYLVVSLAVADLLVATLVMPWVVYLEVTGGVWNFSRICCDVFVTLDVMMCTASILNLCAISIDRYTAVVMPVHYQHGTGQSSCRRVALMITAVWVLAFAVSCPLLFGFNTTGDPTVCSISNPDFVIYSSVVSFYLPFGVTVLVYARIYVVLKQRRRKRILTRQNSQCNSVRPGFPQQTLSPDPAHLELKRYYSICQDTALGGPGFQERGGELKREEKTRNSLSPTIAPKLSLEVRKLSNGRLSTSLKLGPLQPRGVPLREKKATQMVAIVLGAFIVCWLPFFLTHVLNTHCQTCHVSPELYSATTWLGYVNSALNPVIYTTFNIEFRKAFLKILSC
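Agonist mode: compounds and dopamine controls were applied to plated cells for 90 min at 37 degrees C after an overnight attachment at 1500 cells/well. Luminescent read-out followed 30 - 60 minutes at room temperature with DiscoveRx detection reagent.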
DRD3 antagonist: qHTS of D3 Dopamine Receptor Antagonist: qHTS. D3R cells, DiscoveRx beta-arrestin luminescence, antagonist mode; hits give low values. max response, negative = inhibition, %. D(3) dopamine receptor (Homo sapiens), P35462. actives 2.5% (n = 360,000); in the data active means max response below about -50%; inconclusive means no clear call, values can overlap the other calls; further: on the % scale 0 is the no-effect control and ±100 the full control effect
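Cells plated overnight at 1500 cells/well, then exposed to library compounds with dopamine controls for 90 minutes at 37 degrees C. DiscoveRx reagent added for 30–60 minutes at room temperature; luminescence read, quantitative HTS format.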
GLP1R inv ag: qHTS of GLP-1 Receptor Inverse Agonists (Inhibition Mode). AID 624417, 2012. Potency, µM (titrated, usually from 38.3 µM), for inactives: at the top dose activity change, negative = inhibition, usual class: inhibitors. Glucagon-like peptide 1 receptor (Homo sapiens), P43220. HEK293 GLP-1R CRE-luciferase, luminescence, 24 h; GLP-1R form is constitutively active. actives 1.6% (n = 410,000); further: potency means the concentration at half of the fitted maximal effect; on the % scale 0 is the no-effect control and ±100 the full control effect; nearly all actives have a fitted effect of over 55% in size
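Constitutively active GLP-1R drives a cAMP-responsive luciferase in stably transfected HEK293 cells; test compounds are added after overnight (12 h) attachment and left 24 hr, and signal loss in luminescence marks inhibition.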
GLP-1R agonist: qHTS of GLP-1 Receptor Agonists | Glucagon-like peptide 1 receptor (Homo sapiens), P43220 | HEK293 GLP-1R CRE-luciferase, luminescence, 4-6 h; cells express a hypersensitive GLP-1R form | Potency, µM (top dose mostly 45.6 µM), for inactives: at the highest dose activation, most hits filed as activators | actives 0.007% (n = 380,000) | AID 624172, 2012; further: potency means the concentration at half of the fitted maximal effect; % of control where 0% means no effect
An asterisk follows results filed as active; u = inconclusive; x = not tested or not shown; [ ] = remark or other dose. Unless noted, the call rests on the fitted dose curve; in most records, active means well fitted curve in the direction sought with a large enough effect; inconclusive means small, poorly fitted or top-dose-only effect, or another doubt; inactive means no such curve, though single readings can be large; an effect the other way counts as inactive or inconclusive.

SMILES	D3 ag	DRD3 antagonist	GLP1R inv ag	GLP-1R agonist
CCn1c(=N)n(Cc2ccccc2F)c2ccccc21	-1	16	u	-1%
Cc1ccc(Cl)cc1N1CCN(C(=O)C2CCN(S(=O)(=O)c3ccc4c(c3)oc(=O)n4C)CC2)CC1	11	x	u	x
ClCCN(CCCl)c1ccc(C=Cc2ccncn2)cc1	72*	-14	u	26%
Clc1cccc(N2CCNCC2)c1	-76	-76*	-29%	5%
O=C(CNC(=O)OCc1ccccc1)Nc1ccc(Br)cc1C(=O)c1ccccc1	-1	-5	11µM*	-9%
CC12CCC3c4ccc(OC(=O)N(CCCl)CCCl)cc4CCC3C1CCC2O (stereo not drawn)	-7	-5	10µM*	-2%
CC(C)CCn1c(N)c(C(=O)OCC2CCCO2)c2nc3ccccc3nc21 (stereo not drawn)	0	18	4µM*	0%
COc1ccccc1C1CC2CCC(C1OC(C)=O)N2Cc1ccccc1 (stereo not drawn)	-19	-87*	u	5%
CC(C)(C)n1nnnc1C(c1cc2ccccc2o1)N1CCC2(CC1)C(=O)NCN2c1ccccc1 (stereo not drawn)	-13	-99*	u	-1%
Cc1csc(NC(=O)C(Cl)c2ccccc2)n1 (stereo not drawn) (tested in a mixture with another compound)	2	-5	0%	-3%
CC(=O)O[C@H]1C[C@H](O[C@H]2[C@@H](O)C[C@H](O[C@H]3[C@@H](O)C[C@H](O[C@H]4CC[C@@]5(C)[C@H](CC[C@@H]6[C@@H]5C[C@@H](O)[C@]5(C)[C@@H](C7=CC(=O)OC7)CC[C@]65O)C4)O[C@@H]3C)O[C@@H]2C)O[C@H](C)[C@H]1O[C@@H]1O[C@H](CO)[C@@H](O)[C@H](O)[C@H]1O	3	x	x	x
Cc1ccsc1C(=O)C1CCCN(Cc2cc3ccccc3o2)C1 (stereo not drawn)	-18	u	u	1%
CCC(=NCc1cc(OC)cc(OC)c1)c1c(O)n(C)c(=O)n(C)c1=O	39*	57	8%	3%
Cc1ccc(CN2C3CCCC2CC(NC(=O)c2ccc(F)cc2)C3)cc1 (stereo not drawn)	-13	-88*	u	0%
CC(C)CCOP(=O)(c1ccc(N(C)C)cc1)C(O)c1c(Cl)cccc1Cl (stereo not drawn)	-5	-19	u	1%
O=C(CCS(=O)(=O)c1ccc(Br)cc1)N1CCC2(CC1)OCCO2	-2	-14	4%	5%
COc1ccc(CC(C)NCCC(c2ccccc2)c2ccccc2)cc1 (stereo not drawn)	-20	u	u	2%
CNCCc1ccc(O)c(O)c1	116*	15	23%	23%
COc1ccc(CN2CCCC(C(=O)c3sccc3C)C2)cc1O (stereo not drawn)	-20	-74*	u	10%
COc1ccc(CC(=O)N2CCN(C)CC2)cc1	6	u	-5%	-1%
Fc1ccc(CNCCc2ccccc2F)cc1	-11	u	-8%	-5%
O=C1C[C@@H]2OCC=C3CN4CC[C@]56c7ccccc7N1[C@H]5[C@H]2[C@H]3C[C@H]46	-12	x	x	x
Cc1ccc(CN2C3CCCC2CC(NC(=O)Nc2cccc(F)c2)C3)cc1 (stereo not drawn)	-17	-99*	u	-1%
O=C(CN1CC=C(c2ccccc2)CC1)Nc1c(Cl)cccc1Cl	1	-71*	-26%	0%
O=C1CC(c2ccc(Br)cc2)c2c(c3ccccc3oc2=O)O1 (stereo not drawn)	51*	x	12%	x
SMILES	D3 ag	DRD3 antagonist	GLP1R inv ag	GLP-1R agonist
C=CCC1(O)CCC2C3CCC4=CC(=O)CCC4=C3C=CC21C (stereo not drawn)	x	x	x	16%
O.O.O.O=C([O-])C(O)C(O)C(=O)[O-].O=C([O-])C(O)C(O)C(=O)[O-].[K+].[K+].[Sb].[Sb] (stereo not drawn)	-11	x	x	x
COc1cc(CN2CCCC(C(=O)c3sccc3C)C2)cc(OC)c1O (stereo not drawn)	-2	-27	9%	-4%
Cc1ccc(C2CC3CCC(C2)N3Cc2ccccc2F)cc1 (stereo not drawn)	-9	-82*	u	-1%
COc1cc(C2NCc3ccccc3-n3cccc32)ccc1O (stereo not drawn)	-11	u	10µM*	-3%
CN(C)C1(CNC(=O)Nc2ccc(Cl)c(Cl)c2)CCCCC1	-27	-55*	4µM*	-4%
CC[C@H](O)C(C[C@H](C)N(C)C)(c1ccccc1)c1ccccc1	-7	x	x	8%[96 µM]
Cc1ccc2nc(-c3ccc(CN4CCC(n5c(=O)[nH]c6ccccc65)CC4)cc3)c(-c3ccccc3)nc2c1	-13	-28	u	-3%
Cc1cc(Cl)ccc1OCC(=O)O	-88	-110*	-1%	-2%
COc1cccc(CN2CCN(Cc3cccc(F)c3)CC2)c1	-20	0	-14%	-1%
O=C1[O][Sb-]23[O]C(=O)C([O]2)C2[O][Sb-]4([O]C(=O)C([O]4)C1[O]3)[O]C2=O	x	x	x	2%
CO/C=C(/C(=O)OC)c1ccccc1Oc1cc(Oc2ccccc2C#N)ncn1	22	x	x	4%[96 µM]
COc1cc(CC(C)N)c(OC)cc1C (stereo not drawn)	x	x	x	-1%[110 µM]
C#CCN1CC(=O)N(COC(=O)C2C(C=C(C)C)C2(C)C)C1=O (stereo not drawn)	4	x	x	x
COCCCNC(=S)NCCCNc1nc2cc(C)cc(C)c2cc1C#N	-11	13	11µM*	23%
CCOc1cccc(CNCCc2c(C)[nH]c3ccc(OC(F)(F)F)cc23)c1O	5	19	5µM*	-6%
CCN(CC)C(=O)c1ccc(NC(=O)COc2ccc(-c3nn(C)c(=O)c4ccccc34)cc2)cc1	19	46	141%	13%
CCOc1ccc(-c2cc(C(=O)N3CCN(S(=O)(=O)c4cc(Cl)ccc4OC)CC3)[nH]n2)cc1	15	x	u	x
O=C(c1cc(C(=O)NCc2ccccc2)c(=O)n(Cc2ccccc2)c1)c1cc(Br)ccc1O	-2	13	u	-24%
CN(C)CCCOc1nn(Cc2ccccc2)c2ccccc12	-87	-93*	u	0%
